For 88 compounds, inhibition results are on record in PubChem BioAssay AID493011 (Sanford-Burnham Center for Chemical Genomics, 2011).

Where “and” joins values, the source holds several entries; their conditions need not be identical. Identical values can stand only once. In all, about 330,000 compounds went through this assay and about 1,400 (0.42%) were called active. The list comes from a sample in which actives are over-represented; it also holds similar structures and randomly drawn compounds. A number with no mark means an inactive call.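 The calls were made as follows: active = at least 40% inhibition at 20 µM here, with at most 30% in a related deaminase screen; inactive = the rest.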

Chain of DNA dC->dU-editing enzyme APOBEC-3A (Homo sapiens) (P31941 whole entry, looked up): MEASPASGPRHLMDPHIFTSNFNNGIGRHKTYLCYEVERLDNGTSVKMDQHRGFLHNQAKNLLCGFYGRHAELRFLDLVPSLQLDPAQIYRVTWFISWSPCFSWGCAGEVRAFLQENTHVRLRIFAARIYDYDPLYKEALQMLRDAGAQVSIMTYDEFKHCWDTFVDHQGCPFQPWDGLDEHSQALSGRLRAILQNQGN

This assay has as its target DNA dC->dU-editing enzyme APOBEC-3A (Homo sapiens) (UniProt P31941). Nature of the assay: APOBEC3A ssDNA deaminase inhibitors, primary screen, selectivity assay for APOBEC3G inhibitor project, biochemical, FAM/TAMRA oligo cleavage fluorescence (AID 493011).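 Also: plate controls were A3A with DMSO for no effect and wells lacking A3A enzyme for full effect.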 To be noted: recombinant A3A, FAM/TAMRA ssDNA deamination fluorescence; at 20 µM; active compounds read high.
On to `Cc1cccc(CCNS(=O)(=O)c2ccc(S(=O)(=O)NC3CCCC3)cc2)c1`, for which the inhibition (usually the drop in the measured response relative to a control, in per cent) was -4.37%.

As for `CC1(C)Oc2ccc3ccc(=O)oc3c2/C(=N/O)C1=O`, the inhibition was -5.21%.

With `COc1cc(/C=N/NC(=S)Nc2cccnc2)cc(OC)c1O`, the inhibition is -4.38%.

In the case of `Cc1snc(SCc2c(F)cccc2Cl)c1C#N`, the inhibition was 44.2% (active).

Regarding `O=C(CN1CCN(S(=O)(=O)c2cc(Cl)ccc2Cl)CC1)c1ccc(O)c(O)c1`, the inhibition is -5.68%.

Turning to `CCC(C)c1ccc(NC(=S)N2CCCC2)cc1` (stereo not drawn), the inhibition was -3.82%.

For the compound `COC(=O)C1=C(C)N(Cc2ccccc2)C(=NCCCOC(C)C)N[C@H]1c1ccccc1`, the inhibition was 45.5% (active).

Turning to `Cc1cc(SCc2c(F)cccc2Cl)nc(=O)[nH]1`, the inhibition was 1.16%.

With `CC1CN(C2CCN(C(=O)COc3ccccc3)CC2)CC(C)O1` (stereo not drawn), the inhibition was -6.23%.

Regarding `NC(=O)c1ncc(C(F)(F)F)cc1Oc1ccc(F)cc1`, the inhibition is 2.03%.

For the compound `CCC(=O)Nc1ccc(Nc2nc(Cl)nc(Nc3ccc(NC(=O)CC)cc3)n2)cc1`, the inhibition is -1.91%.

Take `CCn1c(SCC(=O)Nc2ccc3c(c2)OCCO3)nnc1-c1ccncc1`: the inhibition is -2.5%.

`O=C1c2oc3ccccc3c(=O)c2C(c2cccc(O)c2)N1c1ccccn1` (stereo not drawn): the inhibition is 51.3% (active).

Take `COc1ccc(S(=O)(=O)NCCCCOc2ccc(Cl)cc2)cc1`: the inhibition is -0.023%.

Consider `COc1ccc(NC(=O)CN(C)C(=O)/C=C/c2cn(Cc3ccccc3)nc2-c2cccnc2)cc1`, for which the inhibition is 43.8% (active).

`Cc1nnc(N/N=C/c2ccccn2)[nH]c1=O`: the inhibition is 42.1% (active).

For the compound `COc1ccc(CCNC(=O)COC(=O)/C=C/c2cccs2)cc1OC`, the inhibition was 48.9% (active).

On to `Cc1cn(C2OC[C@@H](O)[C@@H]2CO)c(=O)[nH]c1=O` (stereo partly drawn), for which the inhibition was -1.23%.

With `CCOc1ccc(C2C3=C(CCCC3=O)N(CC(=O)O)C3=C2C(=O)CCC3)cc1`, the inhibition was 5.98%.

Consider `COc1cccc([C@H](O)Cn2cc(-c3ccc(CON=C(C)C)cc3)nn2)c1`, for which the inhibition is 2.45%.

For the compound `C/C(Cn1nnc2ccccc21)=N\OC(=O)c1cc(F)c(F)cc1Cl`, the inhibition is -2.44%.

Consider `CCN(C(=O)COc1ccc(C(=O)c2ccccc2)cc1)c1ccccc1`, for which the inhibition is -0.203%.

Regarding `Cc1ccc(-c2nc(C#N)c(NCCCn3ccnc3)o2)cc1`, the inhibition is 0.374%.

With `CCN1C(=NCC(C)C)N[C@@H](CCc2ccccc2)[C@H](C(=O)NCC(C)C)[C@H]1C`, the inhibition was 53.8% (active).

Turning to `COC(=O)C1=C(C)N(C)C(=S)NC1c1ccccc1` (stereo not drawn), the inhibition was -2.13%.

Turning to `N#Cc1ncc(C(F)(F)F)cc1Oc1cccnc1`, the inhibition was 60.4% (active).

Consider `COCCN1C(=O)N[C@@H](CCc2ccccc2)[C@H](C(C)=O)[C@H]1C`, for which the inhibition was 0.644%.

`CCc1ccc(OCC(O)CN2CCN(CCO)CC2)cc1` (stereo not drawn): the inhibition is -7.28%.

`Cc1cc(C)n2nc(C(=O)Oc3ccc4c(c3)OCO4)nc2n1`: the inhibition was 0.02%.

On to `CC1CCN(S(=O)(=O)c2ccc(S(=O)(=O)NCc3ccco3)cc2)CC1`, for which the inhibition was -4.88%.

`CCCC(=O)Nc1cccc(NC(=S)NC(=O)C(C)Oc2ccc(Cl)cc2Cl)c1` (stereo not drawn): the inhibition was 1.55%.

For the compound `CCN(Cc1ccccc1)C(=O)CN1C(=S)NC(C)(C)CC1C` (stereo not drawn), the inhibition was -4.37%.

For the compound `Cc1ccc(S(=O)(=O)N2CCCCC2)cc1C(=O)N(C)CC(=O)Nc1cccc(F)c1`, the inhibition is 4.08%.

Turning to `Cc1sc(NC(=S)NC(=O)c2cccs2)nc1-c1ccc(CC(C)C)cc1`, the inhibition was 2.88%.

As for `O=C1C2C3C=CC(C4CC34)C2C(=O)N1c1nccs1` (stereo not drawn), the inhibition is 0.014%.

For `COCCCn1c(SCC(=O)NC2CCCC2)nnc1-c1ccccc1`, the inhibition was 0.169%.

As for `CC(=O)Nc1ccc(S(=O)(=O)Oc2ccc(/C=N/N=C3/NC(=O)C(CC(=O)O)S3)cc2)cc1` (stereo not drawn), the inhibition is -1.33%.

`Nc1nnc(SCC(=O)Nc2ccc3nc(SCC(=O)Nc4ccccc4)sc3c2)s1`: the inhibition is -1.31%.

Take `Cc1cc(=O)[nH]c(SCc2cccc(F)c2)n1`: the inhibition was -0.614%.

As for `CCOC(=O)c1ccc(NC(=O)Cn2cnc3cc(C)c(C)cc32)cc1`, the inhibition was 3.16%.

For the compound `O=C(N/N=C\c1cc(Br)c(Br)o1)C1COc2ccccc2O1` (stereo not drawn), the inhibition is 13.8%.

Turning to `CCCCNC(=O)CSc1nc2ccc(NC(=O)CSc3nnc(COc4ccccc4C)n3C)cc2s1`, the inhibition was -2.55%.

Consider `CCCn1c(SCC(=O)N2CCc3ccccc32)nnc1-c1ccncc1`, for which the inhibition was -1.68%.

For the compound `Cc1ccc(C(=O)NC(=S)Nc2ccc3[nH]c(=O)[nH]c3c2)cc1C`, the inhibition was -1.4%.

`COc1ccc2[nH]c(=O)c(-c3noc(-c4ccc(F)cc4)n3)cc2c1`: the inhibition is 70.7% (active).

Consider `Cc1nnsc1S(=O)(=O)Cc1ccccc1Cl`, for which the inhibition is -0.082%.

With `CCOc1ccc(Nc2nc(Cc3nnc(SCC(=O)NC4CCCC4)n3C)cs2)cc1`, the inhibition was -3.45%.

Consider `O=C(COC(=O)c1ccccc1O)NCc1ccco1`, for which the inhibition is 32.8%.

In the case of `COc1ccc(C(=O)NC2(C(F)(F)F)NC(=O)N(CCCc3ccccc3)C2=O)c(OC)c1OC` (stereo not drawn), the inhibition was 1.49%.

For the compound `O=C(c1ccc(S(=O)(=O)NCc2ccco2)cc1)N1CCN(c2ccccc2)CC1`, the inhibition was -1.4%.

On to `O=C(c1ccc(CS(=O)(=O)c2ccccc2)o1)N1CCN(c2ccccc2)CC1`, for which the inhibition was 40% (active).

For the compound `O=C(CSc1nccc(=O)[nH]1)Nc1ccc(N2CCOCC2)c(Cl)c1`, the inhibition is 50% (active).

As for `CCN(C(=O)COc1cccnc1[N+](=O)[O-])C1CCS(=O)(=O)C1` (stereo not drawn), the inhibition was 0.474%.

As for `CN(C)/C=C1\C=C(c2ccccc2)OC1=O`, the inhibition was 0.636%.

Turning to `COc1ccc(CCNC(=O)c2cc3sccc3n2C)cc1OC`, the inhibition is 5.91%.

As to `O=C(Cn1cnc2ccccc2c1=O)Nc1cccc(S(=O)(=O)N2CCCCC2)c1`, the inhibition was 2.51%.

In the case of `O=C(COc1ccccc1)Nc1ccc(C(=O)N2CCCC2)cc1`, the inhibition is 0.542%.

Consider `CC(C)CCOc1ccc(C(=O)C[N+]2(C)CCOCC2)cc1`, for which the inhibition was 83.1% (active).

Regarding `Cc1ccc(NC(=O)COc2coc(CN3CCc4ccccc4C3)cc2=O)cc1Cl`, the inhibition is -2.19%.

For `COc1ccc(Br)cc1CN(C)C(=O)C1CC(=O)N(C2CCCC2)C1` (stereo not drawn), the inhibition is 43.5% (active).

Take `Cc1ccc(NS(=O)(=O)c2ccc(C(C)C)cc2)cc1S(=O)(=O)N1CCOCC1`: the inhibition was 3.31%.

`Cc1ccc(CSc2nsc(C)c2C#N)cc1`: the inhibition was -2.03%.

`COc1cc(NC(=S)N2CCCC(C)C2)c(OC)cc1Cl` (stereo not drawn): the inhibition was -2.12%.

Take `COCCCNC(NC(=O)c1ccc(OC)cc1)C(Cl)(Cl)Cl` (stereo not drawn): the inhibition is -2.86%.

As for `CCOc1c(OC)cccc1C(=O)NCC1(c2ccccc2)CCCC1`, the inhibition was -3.19%.

`NC(N)=N/N=C/c1ccc(OCc2ccc(Cl)cc2Cl)cc1`: the inhibition is 0.729%.

For `O=C(CNC(=O)c1ccc(Br)o1)Nc1ccccc1`, the inhibition is -8.36%.

On to `O=C(COC(=O)/C=C/c1ccc(Br)o1)Nc1cccc(S(=O)(=O)N2CCOCC2)c1`, for which the inhibition was 16.5%.

On to `CCS(=O)(=O)C1=NSC2=NC(=O)/C(=C\c3ccc(OS(=O)(=O)c4ccccc4)cc3)C(=N)N21`, for which the inhibition was -0.304%.

Consider `CO/N=C(\C(=O)N[C@@H]1C(=O)N2C(C(=O)O)=C(COC(C)=O)CS[C@H]12)c1csc(N)n1` (stereo in doubt), for which the inhibition is 2.73% and 21.9% and -0.539%.

With `COC(=O)C[n+]1cccc2ccccc21`, the inhibition was 67.3% (active).

Turning to `CC[C@]12c3[nH]c4cc(CCC(=O)N(C)C)ccc4c3CCN1C(=O)[C@@H](CC(=O)NCc1ccco1)C[C@@H]2C(=O)N1CCN(C(=O)c2ccco2)CC1`, the inhibition was 2.69%.

For `N#Cc1ccsc1NC(=O)CN1CCN(S(=O)(=O)c2cc(Cl)ccc2Cl)CC1`, the inhibition was 40.6% (active).

For `CC(C)(CSc1nncn1/N=C/c1ccco1)NS(=O)(=O)c1ccc(Cl)cc1`, the inhibition is 5.18%.

As for `COc1cc(C(=O)NCC2(c3ccccc3)CCCC2)ccc1OC(C)C`, the inhibition is 5.08%.

`CCCCCCCC[n+]1cccc(C(=O)N2c3c(nc(N)[nH]c3=O)NC(C)C2C)c1` (stereo not drawn): the inhibition is 66.2% (active).

Turning to `Cc1cc(C(=O)N/N=C/c2ccccn2)c2ccccc2n1`, the inhibition is -3.08%.

Regarding `O=C(COC(=O)c1ncc(Cl)c(Cl)c1Cl)NNC(=O)c1ccccc1`, the inhibition is 2.14%.

On to `CCN1C(=O)N[C@@H](CCc2ccccc2)C(C(=O)OC)=C1C`, for which the inhibition was -3.29%.

With `CCCc1cc(=O)[nH]c(SCc2ccc(C#N)cc2)n1`, the inhibition was -3.79%.

For the compound `CC1CCCCC1NC(=O)CSc1nnc(N)s1` (stereo not drawn), the inhibition was -0.077%.

Turning to `CC1(C)CC(N2CCN(C(c3ccccc3)c3ccccc3)CC2)=CC(=[N+]2CCCCC2)C1`, the inhibition was 57.4% (active).

Consider `CN(c1ccccc1)S(=O)(=O)c1cc(C(=O)Nc2nc3ccccc3[nH]2)ccc1Cl`, for which the inhibition is 2.16%.

Turning to `CC(CC(=O)C1C(C)C=CCC1(C)C)NNC(N)=O` (stereo not drawn), the inhibition is 0.901%.

On to `CC[C@]1(C(=O)OC)[C@H]2C(=O)N(C)C(=O)[C@H]2[C@H]2CN(C)C(=NCc3ccccc3)N21`, for which the inhibition was 2.1%.

Consider `Cc1cc(=O)[nH]c(SCc2cc(Cl)ccc2OC(F)F)n1`, for which the inhibition was -4.15%.

On to `CCc1ccc(NC2Nc3cc(C)nn3S2)cc1` (stereo not drawn), for which the inhibition was -0.183%.

As to `C[N+]1(CCNC(=O)/C=N/O)CCCCC1`, the inhibition is 54.1% (active).
